{"source": "PubChem BioAssay (Tox21)", "note": "Records with an inconclusive call do not appear. Values without a mark were called inactive. The source made the active and inactive calls. Calls come from the whole dose curve; as a rule, active = well fitted cell-killing curve with a large enough effect in the repeat runs; inconclusive = weak or mixed curves; inactive = no such curve, though single readings can be large or run the other way. % is set by controls: 0 for no effect and ±100 for the full control effect; potency is the fitted concentration of half-maximal effect."}
{"experiment": "qHTS assay to identify small molecule antagonists of the androgen receptor (AR) signaling pathway - cell viability counter screen (AID 743033; note: nearly all actives have a fitted effect of over 45% in size)", "settings": "AR-bla HEK293 viability, CellTiter-Glo luminescence, 16 h; series mostly up to 58.5 µM; activity change, negative = cytotoxicity: at the top concentration", "excerpt": "National Center for Advancing Translational Sciences [NCATS]\nNIH Chemical Genomics Center [NCGC]\nU.S. Environmental Protection Agency [EPA]\nNational Institutes of Environmental Health Sciences [NIEHS]\nNational Toxicology Program [NTP]\nU.S. Food and Drug Administration [FDA]\nAndrogen receptor (AR), a nuclear hormone receptor, plays a critical role in AR-dependent prostate cancer and other androgen related diseases. Endocrine disrupting chemicals (EDCs) and their interactions with steroid hormone receptors like AR may cause disruption of normal endocrine function as well as interfere with metabolic homeostasis, reproduction, developmental and behavioral functions. To identify the compounds that inhibit AR signaling, GeneBLAzer AR-UAS-bla-GripTite cell line (Invitrogen, Carlsbad, CA, USA) containing a beta-lactamase reporter gene under control of an Upstream Activator Sequence (UAS) stably integrated into HEK293 cells was used to screen the Tox21 10K compound library. The cytotoxicity of the Tox21 compound library against the AR-bla cell line was tested in parallel by measuring the cell viability using CellTiter-Glo assay in the same wells.\nTox21 Assay Protocol Summary:\nAR-bla cells were dispensed at 2,000 cells/5 uL of assay medium per well into black wall/clear-bottom 1536-well plates using a Multidrop Combi (ThermoFisher Scientific, Waltham, MA) dispenser. After the assay plates were incubated at a 37C and 5% CO2 for 4 hr, 23 nL of compounds dissolved in DMSO, positive controls or DMSO only was transferred to the assay plate by a Pintool station (Kalypsys, San Diego, CA), followed by addition of 1 uL of agonist (R1881) in culture medium using a Bioraptr Flying Reagent Dispenser (FRD) workstation (Beckman Coulter, Indianapolis, IN, USA). The plates were incubated at a 37C and 5% CO2 for 16 h. After 1 uL of LiveBLAzerTM B/G FRET substrate was added using a Bioraptr FRD, the plates were incubated at room temperature for 2 h and fluorescence intensity was measured by an Envision plate reader (PerkinElmer, Shelton, CT). For cell viability readout that measures cytotoxicity, 4 ul/well of CellTiter-Glo reagent was added into the assay plates using a Bioraptr FRD. After 30 min incubation at room temperature, the luminescence intensity in the plates was measured using a ViewLux (PerkinElmer) plate reader."}
{"smiles": "O=[N+]([O-])c1cccc2cccnc12", "activity change, negative = cytotoxicity": "-0.499% [at 78.9 µM]"}
{"smiles": "COP(=S)(OC)Oc1c(Cl)cc(C)cc1Cl", "activity change, negative = cytotoxicity": "2.33%"}
{"smiles": "COc1cc(C[C@@H](C)N)c(OC)cc1C", "activity change, negative = cytotoxicity": "-9.92% [at 78.9 µM]"}
{"smiles": "COc1cccc(C(=O)NN(C(=O)c2cc(C)cc(C)c2)C(C)(C)C)c1C", "activity change, negative = cytotoxicity": "-12.2%"}
{"smiles": "CCN(CC)C(C)C(=O)c1ccccc1", "note": "(stereo not given)", "activity change, negative = cytotoxicity": "18.8%"}
{"smiles": "Nc1ccccc1Cl", "activity change, negative = cytotoxicity": "-21.3%"}
{"smiles": "COc1cccc2c1cc([N+](=O)[O-])c1c(C(=O)O)cc3c(c12)OCO3", "Potency": "12.3 µM (active)"}
{"smiles": "CNC(=O)Oc1ccc(N(C)C)c(C)c1", "activity change, negative = cytotoxicity": "1.22%"}
{"smiles": "O=P(O)(Oc1ccccc1)Oc1ccccc1", "activity change, negative = cytotoxicity": "2.77%"}
{"smiles": "C(CCOCC1CO1)COCC1CO1", "note": "(stereo not given)", "activity change, negative = cytotoxicity": "0.76%"}
{"smiles": "CCN(CC)C(=O)[C@@H]1C=C2c3cccc4[nH]cc(c34)C[C@H]2N(C)C1", "Potency": "inactive"}
{"smiles": "CC(C)NCC(O)c1ccc(N)c(C#N)c1", "note": "(stereo not given)", "activity change, negative = cytotoxicity": "4.03%"}
{"smiles": "BrCCCCCCBr", "activity change, negative = cytotoxicity": "0.133%"}
{"smiles": "C=C(C)[C@@H]1CC=C(C=O)CC1", "activity change, negative = cytotoxicity": "-6.33%"}
{"smiles": "C[C@]1(O)CC[C@H]2[C@@H]3CCC4=CC(=O)CC[C@]4(C)[C@@]3(F)[C@@H](O)C[C@@]21C", "Potency": "inactive"}
{"smiles": "[Cl][Sn]([Cl])([Cl])[Cl]", "activity change, negative = cytotoxicity": "3.46% [at 78.9 µM]"}
{"smiles": "Nc1cnn(-c2ccccc2)c(=O)c1Cl", "activity change, negative = cytotoxicity": "1.51%"}
{"smiles": "CC(C)(C)C(=O)C(Oc1ccc(Cl)cc1)n1cncn1", "note": "(stereo not given)", "activity change, negative = cytotoxicity": "-21.7%"}
{"smiles": "CN/C(=N\\[N+](=O)[O-])NCC1CCOC1", "note": "(stereo not given)", "activity change, negative = cytotoxicity": "10.5%"}
{"smiles": "CNC(=O)N(C)c1nc2ccccc2s1", "activity change, negative = cytotoxicity": "-4.09%"}
{"smiles": "CCCCP(CCCC)CCCC", "activity change, negative = cytotoxicity": "5.45%"}
{"smiles": "COP(N)(=S)Oc1ccccc1C(=O)OC(C)C", "note": "(stereo not given)", "activity change, negative = cytotoxicity": "1.2%"}
{"smiles": "O=NN1CCCCC1", "activity change, negative = cytotoxicity": "3.7%"}
{"smiles": "O=c1oc2ccccc2c(O)c1C1CCCc2ccccc21", "note": "(stereo not given)", "activity change, negative = cytotoxicity": "-9.34%"}
{"smiles": "N#CC(CCc1ccc(Cl)cc1)(Cn1cncn1)c1ccccc1", "note": "(stereo not given)", "Potency": "49 µM (active)"}
{"smiles": "CC1(C)COP(Oc2ccccc2)OC1", "activity change, negative = cytotoxicity": "13%"}
{"smiles": "CCC(C)(C)c1cc(-n2nc3ccccc3n2)c(O)c(C(C)(C)CC)c1", "activity change, negative = cytotoxicity": "1.07% [at 78.9 µM]"}
{"smiles": "C[C@]12CC[C@H]3[C@@H](CC=C4C[C@@H](O)CC[C@@]43C)[C@@H]1CC[C@@H]2O", "activity change, negative = cytotoxicity": "11.6%"}
{"smiles": "OCCBr", "activity change, negative = cytotoxicity": "0.463%"}
{"smiles": "COc1cc(OC)nc(Oc2cccc(Oc3nc(OC)cc(OC)n3)c2C(=O)O)n1", "activity change, negative = cytotoxicity": "-2.85%"}
{"smiles": "C1CCC(C2CCCCC2)CC1", "activity change, negative = cytotoxicity": "-13.9%"}
{"smiles": "O=[N+]([O-])c1ccc2c3c(cccc13)CC2", "activity change, negative = cytotoxicity": "2.27%"}
{"smiles": "COC(=O)c1c(C(F)F)nc(C(F)(F)F)c(C2=NCCS2)c1CC(C)C", "activity change, negative = cytotoxicity": "-6.44%"}
{"smiles": "CC1(C)CON(Cc2ccccc2Cl)C1=O", "activity change, negative = cytotoxicity": "-12.3%"}
{"smiles": "CC(C=O)Cc1ccc2c(c1)OCO2", "note": "(stereo not given)", "activity change, negative = cytotoxicity": "-5.84%"}
{"smiles": "CN1C[C@@H](NS(=O)(=O)N(C)C)C[C@@H]2c3cccc4c3c(cn4C)C[C@H]21", "activity change, negative = cytotoxicity": "2.24%"}
{"smiles": "COC(=O)c1ccccc1S(=O)(=O)NC(=O)N(C)c1nc(C)nc(OC)n1", "activity change, negative = cytotoxicity": "-0.969% [at 78.9 µM]"}
{"smiles": "Nc1c(Br)cc([N+](=O)[O-])cc1[N+](=O)[O-]", "activity change, negative = cytotoxicity": "-10.2% [at 78.9 µM]"}
{"smiles": "O=C1OC(=O)C2C1C1(Cl)C(Cl)=C(Cl)C2(Cl)C1(Cl)Cl", "note": "(stereo not given)", "activity change, negative = cytotoxicity": "0.745% [at 78.9 µM]"}
{"smiles": "N#CCBr", "activity change, negative = cytotoxicity": "3.75% [at 78.9 µM]"}
